Inconclusive results are not listed. Active and inactive are the calls of the source. The call rests on the fitted dose curve; in most records, active means well fitted inhibition curve with a large enough effect; inconclusive means small, poorly fitted or top-dose-only effect; inactive means no such curve, though single readings can be large or run the other way.
Potency means the concentration at half of the fitted maximal effect.

The assay in a line: InCell qHTS Assay for Inhibitors of the mTORC1 Signaling Pathway in MEF (Tsc2-/-, p53-/-) Cells: Hit Validation.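 Further: phospho-S6 Ser235/236 signal normalized to propidium iodide cell count per well; nearly all actives have a fitted effect of over 75% in size.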 Conditions: phospho-rpS6 immunofluorescence, 24 h; activity change, negative = inhibition: at 38.3 µM (top of the series). Background: qHTS replaces the single test concentration by a dilution series.
As to `Cc1nn(CCCC(=O)NCc2cccc(Cl)c2)c(=O)c2c1sc1ccccc12`, the activity change, negative = inhibition was -100%.

Consider `Cc1ccc(C)c(N2CCN(CCCNC(=O)C3COc4ccccc4C3)CC2)c1` (configuration not stated), for which the activity change, negative = inhibition was -100%.

For `CCOC(=O)C1=C(CN2CCN(c3cc(C)ccc3C)CC2)NC(=O)NC1c1ccc(Cl)cc1` (configuration not stated), the activity change, negative = inhibition was -100%.

In the case of `Cc1ccccc1S(=O)Cc1ccc(C(=O)N2CCN(c3cccc(C)c3C)CC2)o1` (configuration not stated), the activity change, negative = inhibition is -28.4%.

Turning to `CCC(C)S(=O)(=O)c1oc(-c2cccs2)nc1S(=O)(=O)c1ccccc1` (configuration not stated), the Potency is 1.17 µM (active).

For the molecule `COc1ccc(OC)c(NC2=C(c3ccccc3)C(=O)c3ccccc32)c1`, the activity change, negative = inhibition is -9.58%.

As for `Cc1c(Cl)cccc1NC(=O)c1oc2ccc(S(=O)(=O)N3CCC4(CC3)OCCO4)cc2c1C`, the activity change, negative = inhibition is -22.5%.

For `CCOC(=O)c1c(NC(=O)c2ccc(S(=O)(=O)N3CCC(C)CC3)cc2)sc2c1CCN(C)C2`, the activity change, negative = inhibition amounted to 1.72%.

As for `CCCCn1c(=N)n(CCOc2ccccc2OC)c2ccccc21`, the Potency is 7.36 µM (active).

As to `CCCN1CCN(c2ncnc3sc(C(=O)Nc4ccc(OC(F)(F)F)cc4)c(C)c23)CC1`, the activity change, negative = inhibition was -100%.

In the case of `COc1cc(C(=O)CC2(O)C(=O)N(Cc3ccccc3Cl)c3ccccc32)cc(OC)c1OC` (configuration not stated), the activity change, negative = inhibition is -3.93%.

As to `Cc1cccc(N(CC(=O)NCCSc2ccc(Cl)cc2)S(=O)(=O)c2ccccc2)c1C`, the activity change, negative = inhibition is -100%.

Consider `CN(C(=O)CSc1nc2ccc(NC(=O)COc3ccc(F)cc3)cc2s1)c1ccccc1`, for which the activity change, negative = inhibition is -100%.

As for `CC(C)Oc1cccc(C2CC(=O)Nc3cc4c(cc32)OCO4)c1` (configuration not stated), the activity change, negative = inhibition is -9.58%.

In the case of `COc1ccc(OC)c(C(=O)CC2(O)C(=O)N(Cc3ccccc3C)c3ccccc32)c1` (configuration not stated), the activity change, negative = inhibition is -100%.

For `O=C(Nc1ccc2nc(SCC(=O)N3CCCc4ccccc43)sc2c1)c1ccccc1F`, the activity change, negative = inhibition is -100%.

Take `Cc1ccccc1CS(=O)(=O)c1ncc(Cl)c(C(=O)Nc2nnc(C(C)C)s2)n1`: the Potency was 18.5 µM (active).

For the molecule `COc1ccc2c(c1)CC(C(=O)Nc1cc(Cl)ccc1C)CO2` (configuration not stated), the activity change, negative = inhibition was -100%.

Take `Cc1nc2scc(C)n2c(=O)c1S(=O)(=O)Nc1ccc(N2CCOCC2)c(Cl)c1`: the activity change, negative = inhibition is -100%.

Regarding `CN(c1ccccc1)S(=O)(=O)c1ccc(NC(=O)c2nc(S(C)(=O)=O)ncc2Cl)cc1`, the Potency was 2.07 µM (active).

As to `CCOC(=O)C(Cc1c[nH]c2ccccc12)NC(=O)COc1ccc(Cl)cc1` (configuration not stated), the activity change, negative = inhibition was -100%.

For `Cc1nc2nncn2c(NCc2ccc(F)cc2)c1C`, the activity change, negative = inhibition was -100%.

Consider `COc1cc(CN(C(=O)COc2ccc(C)c(C)c2)c2ccccn2)cc(OC)c1OC`, for which the activity change, negative = inhibition was -100%.

For `COc1ccc(NS(=O)(=O)c2ccc(-n3cccn3)cc2)cc1OC`, the activity change, negative = inhibition was -100%.

Regarding `CCCCOc1cccc(C(=O)N2CCN(CCc3ccncc3)CC2)c1`, the activity change, negative = inhibition is -100%.

For `CCc1ccc(-n2c(=O)c3c4c(sc3n(CC(=O)c3ccc(F)cc3)c2=O)CCC4)cc1`, the Potency is 9.27 µM (active).

Consider `Cc1ccc(-c2nnn(CC(=O)N(CC(=O)NCCC(C)C)c3ccc(F)cc3)n2)cc1`, for which the activity change, negative = inhibition is -100%.

Consider `CCOc1ccc(Nc2nc(-c3cccc(Cl)c3)c3c(n2)-c2ccccc2OC3)cc1`, for which the activity change, negative = inhibition is -100%.

Regarding `CC(C)CCNC(=O)c1cccc(Nc2nc3ccccc3n3nnnc23)c1`, the Potency is 4.14 µM (active).

`Cc1c(C(=O)OC2CCCCC2)[nH]c2c1C(=O)CC(c1ccccc1)C2` (configuration not stated): the activity change, negative = inhibition is -24.8%.

On to `CCN(c1ccccc1)S(=O)(=O)c1ccc(NC(=O)c2nc(S(C)(=O)=O)ncc2Cl)cc1`, for which the Potency was 3.69 µM (active).

With `CCCS(=O)(=O)c1ncc(Cl)c(C(=O)Nc2c(C(=O)Nc3ccccc3)oc3ccccc23)n1`, the Potency was 2.33 µM (active).

With `COc1ccc(Nc2nc(N)c3cc(OC)c(OC)cc3n2)cc1`, the activity change, negative = inhibition was -100%.

Consider `Cc1cccn2c(Nc3ccccc3)c(-c3cccs3)nc12`, for which the activity change, negative = inhibition was -100%.

Regarding `COc1ccc(NC(=O)CSc2nc3ccccc3n2Cc2cccc(OC)c2)cc1`, the activity change, negative = inhibition is -100%.

Take `CCc1ccc(NC(=O)Cn2nc(C(F)(F)F)c3c2CCCC3)cc1`: the activity change, negative = inhibition is -100%.

For `Cc1ccc(Nc2nc(C(N)=O)c(NC(=O)c3ccccc3Br)s2)cc1`, the activity change, negative = inhibition was -17.8%.

These data come from PubChem BioAssay AID651791 (National Center for Advancing Translational Sciences (NCATS), 2012).
